From paper PMC5540273 (PLoS ONE, 2017)

Columns and labels:
Settings in all cases: concentration: 1 μM, replicates: in singlicate; n = 1
[1] = test system: STK16
[2] = test system: STK33
[3] = test system: STK35
[4] = test system: STK36
[5] = test system: STK39
[6] = test system: SYK
[7] = test system: SgK110
[8] = test system: T1, TAK1
T1 construct: gene MAP3K7

[9] = test system: TAOK1
[10] = test system: TAOK2
[11] = test system: TAOK3
[12] = test system: TBK1
[13] = test system: TEC
[14] = test system: TESK1
[15] = test system: TGFBR1
[16] = test system: TGFBR2
[17] = test system: TIE1
[18] = test system: T2, TIE2
T2 construct: gene TEK

[19] = test system: TLK1
[20] = test system: TLK2
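Also: KINOMEscan kinase panel screen.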

| Compound | %Inh [1] | %Inh [2] | %Inh [3] | %Inh [4] | %Inh [5] | %Inh [6] | %Inh [7] | %Inh [8] | %Inh [9] | %Inh [10] | %Inh [11] | %Inh [12] | %Inh [13] | %Inh [14] | %Inh [15] | %Inh [16] | %Inh [17] | %Inh [18] | %Inh [19] | %Inh [20] |
| --- | --- | --- | --- | --- | --- | --- | --- | --- | --- | --- | --- | --- | --- | --- | --- | --- | --- | --- | --- | --- |
| Cc1cc(NCC(c2ccccc2)c2ccccc2)nc(NCc2ccc(C(F)(F)F)cc2)n1 [GW497681] | 18% | 0% | 0% | 0% | 0% | 0% | 0% | 0% | 0% | 0% | 0% | 22% | 0% | 13% | 22% | 0% | 0% | 0% | 9% | 0% |
| CN(C)CCN(C)C(=O)c1cc(-c2ccncc2)c(-c2ccc(Cl)c(O)c2)o1.Cl.Cl [SB-710397] | 4% | 0% | 0% | 0% | 33% | 17% | 6% | 0% | 0% | 0% | 0% | 0% | 6% | 43% | 0% | 72% | 7% | 0% | 0% | 0% |
| COc1cccc(NC(=O)NC2CCN(c3ccnc(Nc4ccc(F)cc4)n3)C2)c1 (centres unmarked) [GSK1379721] | 16% | 0% | 0% | 0% | 9% | 0% | 0% | 0% | 0% | 0% | 2% | 16% | 0% | 32% | 15% | 0% | 0% | 0% | 6% | 4% |
| Fc1cc(Cl)ccc1Nc1ccnc2cc(I)ccc12 [GW551191] | 9% | 0% | 57% | 0% | 15% | 0% | 4% | 0% | 0% | 0% | 0% | 11% | 22% | 12% | 17% | 50% | 0% | 0% | 21% | 0% |
| CN1C(=O)C(Nc2ccc(Cl)c(C(=O)O)c2)=C(c2ccc(Cl)cc2)C1=O [SB-404290] | 0% | 0% | 4% | 0% | 0% | 28% | 0% | 0% | 11% | 5% | 19% | 27% | 0% | 0% | 0% | 0% | 0% | 14% | 0% | 0% |
| COc1ccccc1-c1ccc2c(NC(=O)C3CC3)n[nH]c2n1 [SB-711239] | 28% | 20% | 0% | 6% | 18% | 20% | 14% | 0% | 0% | 0% | 0% | 26% | 0% | 8% | 14% | 1% | 6% | 11% | 0% | 2% |
| O=C(Nc1ccccc1)Nc1cccc(Oc2ccc3nccn3n2)c1 | 0% | 1% | 11% | 0% | 0% | 12% | 40% | 0% | 0% | 0% | 0% | 10% | 0% | 0% | 5% | 9% | 0% | 92.4% | 17% | 0% |
| COc1cc2ncnc(Nc3ccc4nc(-c5ccccc5)[nH]c4c3)c2cc1OC.Cl [GW282450] | 19% | 0% | 0% | 0% | 0% | 43% | 0% | 23% | 0% | 0% | 0% | 12% | 0% | 20% | 0% | 0% | 1% | 0% | 0% | 0% |
| COC(=O)c1c(-c2ccccc2)c2cc(OC)ccc2c(=O)n1Cc1ccccc1 | 3% | 0% | 3% | 11% | 0% | 0% | 0% | 19% | 0% | 0% | 0% | 0% | 14% | 20% | 17% | 0% | 3% | 0% | 23% | 0% |
| Cc1c(Cn2ccn3c(=O)cc(N4CCOCC4)nc23)cccc1C(F)(F)F [GSK2289044] | 13% | 0% | 0% | 19% | 13% | 15% | 0% | 0% | 0% | 0% | 0% | 7% | 0% | 17% | 0% | 0% | 10% | 0% | 0% | 0% |
